In PubChem BioAssay (NCI):
Compounds without any hit were thinned out: in the full panel of roughly 83,000, 20% have a hit.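 Each cell line was grown in a 96-well plate and treated with one concentration of compound for 48 hours. Values below 10 were considered active.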

Assays:
Experiment in all cases: NCI-60 one-dose screen, 48 h (100 = growth as untreated, 0 = no growth, -100 = all killed)
HT29 colon = conditions: 10 µM unless noted
SNB-75 CNS = conditions: 10 µM unless noted
SNB-19 CNS = conditions: 10 µM unless noted
U251 CNS = conditions: 10 µM unless noted
PC-3 prostate = conditions: 10 µM unless noted
SK-MEL-5 melanoma = conditions: 10 µM unless noted
UACC-62 melanoma = conditions: 10 µM unless noted
LOX IMVI melanoma = conditions: 10 µM unless noted
SK-MEL-28 melanoma = conditions: 10 µM
SK-MEL-2 melanoma = conditions: 10 µM unless noted
EKVX NSCLC = conditions: 10 µM unless noted
SN12C renal = conditions: 10 µM unless noted
UO-31 renal = conditions: 10 µM unless noted
TK-10 renal = conditions: 10 µM unless noted
ACHN renal = conditions: 10 µM unless noted
CAKI-1 renal = conditions: 10 µM unless noted
A498 renal = conditions: 10 µM unless noted
CCRF-CEM leukemia = conditions: 10 µM unless noted
MOLT-4 leukemia = conditions: 10 µM unless noted
SR leukemia = conditions: 10 µM unless noted

Measured: growth

O=C(/C=C/c1ccc(Cl)cc1)c1ccc(Nc2nc(NCCO)nc(N3CCOCC3)n2)cc1
inactive: HT29 colon 42.2% | SNB-75 CNS 64.6% | SNB-19 CNS 91.9% | U251 CNS 46.1% | PC-3 prostate 77.1% | SK-MEL-5 melanoma 79.4% | UACC-62 melanoma 69% | LOX IMVI melanoma 68% | SK-MEL-28 melanoma 94.7% | SK-MEL-2 melanoma 109% | EKVX NSCLC 94% | SN12C renal 88.4% | UO-31 renal 56% | TK-10 renal 111% | ACHN renal 82.5% | CAKI-1 renal 77.6% | A498 renal 92.6% | CCRF-CEM leukemia 82.8% | MOLT-4 leukemia 71.3% | SR leukemia 19.8%

Cc1ccc(N=NC2C(=O)N(c3ccc(Cl)cc3)N(c3ccc(Cl)cc3)C2=O)cc1
inactive: HT29 colon 104% | SNB-75 CNS 84.1% | SNB-19 CNS 91.1% | U251 CNS 99% | PC-3 prostate 93.4% | SK-MEL-5 melanoma 91.6% | UACC-62 melanoma 92.4% | LOX IMVI melanoma 96.6% | SK-MEL-28 melanoma 99.1% | SK-MEL-2 melanoma 105% | EKVX NSCLC 94.1% | SN12C renal 96.4% | UO-31 renal 73.1% | TK-10 renal 132% | ACHN renal 95% | CAKI-1 renal 92.4% | A498 renal 88.6% | CCRF-CEM leukemia 96.3% | MOLT-4 leukemia 100% | SR leukemia 120%

O=C(c1nc2ccccc2[nH]1)C1C(c2ccc(F)cc2)C2CC3CCCCC3N2[C@@]12C(=O)Nc1ccc(Cl)cc12 (stereo not given in full)
inactive: HT29 colon 24.9% | SNB-75 CNS 36.7% | SNB-19 CNS 54.1% | U251 CNS 51.2% | PC-3 prostate 35.4% | SK-MEL-5 melanoma 47.3% | UACC-62 melanoma 55.1% | LOX IMVI melanoma 46% | SK-MEL-28 melanoma 61% | SK-MEL-2 melanoma 65.8% | EKVX NSCLC 39.5% | SN12C renal 52% | UO-31 renal 30.9% | TK-10 renal 72.9% | ACHN renal 43.1% | CAKI-1 renal 54.8% | A498 renal 39.8% | CCRF-CEM leukemia 33.3% | MOLT-4 leukemia 11.4% | SR leukemia 21%

COc1cc(/C=C2\CN(C)C/C(=C\c3cc(CN4CCCC4)c(O)c(OC)c3)C2=O)cc(CN2CCCC2)c1O
inactive: HT29 colon 25.6% | SNB-75 CNS 75.3% | SNB-19 CNS 74.7% | U251 CNS 25.8% | PC-3 prostate 76.8% | SK-MEL-5 melanoma 89.3% | UACC-62 melanoma 81.7% | LOX IMVI melanoma 26.3% | SK-MEL-28 melanoma 90.7% | SK-MEL-2 melanoma 92.1% | EKVX NSCLC 83.9% | SN12C renal 53.6% | UO-31 renal 80.7% | TK-10 renal 101% | ACHN renal 79% | CAKI-1 renal 99.6% | A498 renal 98.2% | CCRF-CEM leukemia 34.1% | MOLT-4 leukemia 57.6% | SR leukemia 38.7%

O=C(NCc1ccccc1)C1CN(c2ccc(Cl)cc2)N(c2ccc(Cl)cc2)C1=O (stereo not given)
inactive: HT29 colon 48.8% | SNB-75 CNS 82.9% | SNB-19 CNS 84.9% | U251 CNS 84.2% | PC-3 prostate 67.9% | SK-MEL-5 melanoma 83.3% | UACC-62 melanoma 58.7% | LOX IMVI melanoma 88.4% | SK-MEL-28 melanoma 88.9% | SK-MEL-2 melanoma 85.8% | EKVX NSCLC 87.8% | SN12C renal 91% | UO-31 renal 55.9% | TK-10 renal 95.7% | ACHN renal 94.7% | CAKI-1 renal 75.4% | A498 renal 73.4% | CCRF-CEM leukemia 73.4% | MOLT-4 leukemia 64.3% | SR leukemia 34.3%

O=C(NC1C(O)OC(CO)C(O)C1O)NS(=O)(=O)c1ccc(Cl)cc1 (stereo not given)
inactive: HT29 colon 93.2% | SNB-75 CNS 94% | SNB-19 CNS 101% | U251 CNS 103% | PC-3 prostate 94.5% | SK-MEL-5 melanoma 104% | UACC-62 melanoma 94.8% | LOX IMVI melanoma 101% | SK-MEL-28 melanoma 105% | SK-MEL-2 melanoma 101% | EKVX NSCLC 109% | SN12C renal 98.1% | UO-31 renal 77.1% | TK-10 renal 110% | ACHN renal 102% | CAKI-1 renal 94.4% | A498 renal 95.2% | CCRF-CEM leukemia 99.1% | MOLT-4 leukemia 102% | SR leukemia 100%

COc1ccc(/C=C2/SC(=O)N(CC(=O)N3CCN(c4cc5c(cc4F)c(=O)c(C(=O)O)cn5C4CC4)CC3)C2=O)cc1
inactive: HT29 colon 99.2% | SNB-75 CNS 86.4% | SNB-19 CNS 101% | U251 CNS 101% | PC-3 prostate 104% | SK-MEL-5 melanoma 101% | UACC-62 melanoma 97.3% | LOX IMVI melanoma 93.9% | SK-MEL-28 melanoma 107% | SK-MEL-2 melanoma 108% | EKVX NSCLC 114% | SN12C renal 96.5% | UO-31 renal 81.8% | TK-10 renal 117% | ACHN renal 102% | CAKI-1 renal 92.4% | A498 renal 113% | CCRF-CEM leukemia 107% | MOLT-4 leukemia 108% | SR leukemia 94.4%
